# From PubChem BioAssay
# Activity calls are given as the source filed them.
# What was measured:
# Albumin (Bos taurus) = Albumin (Bos taurus) (UniProt P02769); assay: bovine serum albumin binders on microarray, profiling panel, artefact control for SMM control protein annotation, biochemical, small-molecule microarray, Alexa647 label, 635/667 nm fluorescence (AID 1118); details: BSA-A647 binding, fluorescence 635 nm, higher = more signal;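 note: score merges 667 nm emission intensity and signal-to-noise per printed compound spot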
# [1] = small-molecule microarray binders of probe aXIP, primary screen, biochemical, NeuroSMM set, 635/667 nm fluorescence (AID 1119); details: higher = more signal, called active from +8 up or from −8 down;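 note: probe is the protein aXip251-270 applied at 1 µg/mL to compound-printed slides; binding of probe to printed compounds measured as 667 nm fluorescence plus signal to noise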
# [2] = small-molecule binders of probe aNOTCH3, primary screen, biochemical, small-molecule microarray, 635/667 nm fluorescence (AID 1120); details: higher = more signal;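 note: probe is a biotin-tagged antibody raised against NOTCH3 rather than NOTCH3 protein; score merges spot fluorescence near 667 nm with spot signal to noise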
# [3] = small-molecule binders of probe aNOTCH2, primary screen, biochemical, small-molecule microarray, 635/667 nm fluorescence (AID 1121); details: higher = more signal;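 note: score merges feature fluorescence read at 667 nm with its signal to noise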
# [4] = molecular target: Carbonic anhydrase 2 (Homo sapiens) (UniProt P00918); assay: CAII small-molecule binders, profiling panel, biochemical, small-molecule microarray, Alexa647-labelled CAII (AID 1122); details: CAII-A647 binding fluorescence, higher = more signal
# [5] = COS7 lysate on small-molecule microarray, probe aHis, 635 nm (AID 1123); details: COS7 cell lysate, fluorescence, higher = more signal;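 note: z-score combines 667nm fluorescence intensity with signal-to-noise per printed compound spot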
# [6] = compound binding in COS7 lysate, probe aLAP1, primary screen, cell lysate, small-molecule microarray (AID 1124); details: probe aLAP1, fluorescence, higher = more signal;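 note: lysate comes from COS7 cells expressing LAP1 and is applied at 0.3 µg/mL; score merges spot fluorescence near 667 nm with signal-to-noise over triplicate slides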
# Sam68 (KHDRBS1) = assay: Sam68 small-molecule binders, primary screen, biochemical, small-molecule microarray, 635 nm fluorescence (AID 1125); details: small-molecule microarray binding, higher = more signal;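 note: score merges 667 nm channel intensity with signal to noise over triplicate slides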
# [7] = system: Chordin-like protein 2 (CHRDL2); assay: CHRDL2 small-molecule binders, primary screen, biochemical, small-molecule microarray, 635 nm fluorescence (AID 1126); details: small-molecule microarray binding, fluorescence 635 nm; higher = more signal;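 note: printed compound slides probed with Chrdl2 protein at 4 µg/mL for 1 h at 4 C; score merges 667 nm emission intensity with signal to noise over three replicate slides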
# [8] = molecular target: Concanavalin-A (Canavalia ensiformis) (UniProt P02866); assay: ConA small-molecule binders, primary screen, artefact control for SMM control protein annotation, biochemical, small-molecule microarray, Alexa647 label, 635 nm (AID 1127); details: ConA-A647 binding fluorescence, higher = more signal;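 note: z combines 667 nm emission intensity with signal-to-noise across three replicate slides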
# [9] = anti-His antibody binders, primary screen, artefact control for SMM control protein annotation, biochemical, small-molecule microarray, 635 nm fluorescence (AID 1128); details: anti-His Alexa647 antibody binding, higher = more signal;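 note: score merges feature fluorescence with signal-to-noise for each printed compound spot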
# [10] = system: Human papillomavirus type 1a E7 protein (residues 1-88); assay: HPV1a E7 small-molecule binders, primary screen, biochemical, small-molecule microarray, residues 1-88, 635 nm (AID 1129); details: small-molecule microarray binding, fluorescence 635 nm; higher = more signal
# [11] = molecular target: Focal adhesion kinase 1 (Homo sapiens) (UniProt Q05397); assay: small-molecule microarray binders of FAK, primary screen, biochemical, 635/667 nm fluorescence, BSA, DTT (AID 1130); details: PTK2 binding, 635 nm fluorescence, higher = more signal;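 note: composite of spot emission at 667 nm and signal to noise over triplicate slides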
# [12] = system: Fibrinogen (Alexa647-labelled); assay: fibrinogen binders on compound microarrays, profiling panel, artefact control for SMM control-protein annotation, biochemical, small-molecule microarray, 635/667 nm fluorescence (AID 1131); details: fibrinogen-A647 binding fluorescence, higher = more signal;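 note: z-score merges 667 nm fluorescence with per-spot signal-to-noise over triplicate slides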
# [13] = molecular target: Follistatin (Homo sapiens) (UniProt P19883); assay: follistatin binders on small-molecule microarrays, primary screen, biochemical, small-molecule microarray, 635/667 nm fluorescence (AID 1132); details: FST binding, 635 nm fluorescence, higher = more signal
# [14] = molecular target: Fibroblast growth factor 2 (Homo sapiens) (UniProt P09038); assay: FGF2 binders on small-molecule microarrays, primary screen, biochemical, small-molecule microarray, 635/667 nm fluorescence (AID 1133); details: small-molecule microarray binding, FGF2, fluorescence 635/667; higher = more signal
# [15] = mitochondrial membrane potential change in A549 cells, profiling panel, cell-based, JC-1 fluorescence, basal, 24 h, 100 nL (AID 1138); details: higher = more signal;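 note: A549 lung adenocarcinoma cells under basal conditions with no added stimulus; test concentration not given here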
# Lefty1 = Lefty1 binders on small-molecule microarrays, primary screen, biochemical, small-molecule microarray, 635/667 nm fluorescence (AID 1139); details: small-molecule microarray binding, fluorescence 635/667; higher = more signal
# [16] = system: wheat germ agglutinin (Triticum aestivum), Alexa647-labelled; assay: wheat germ agglutinin binders on compound microarrays, profiling panel, artefact control for SMM control-protein annotation, biochemical, small-molecule microarray, 635/667 nm fluorescence (AID 1140); details: WGA-A647 binding, 635 nm fluorescence, higher = more signal;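 note: score merges 667 nm feature emission with signal to noise over triplicate slides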
# [17] = molecular target: Luciferin 4-monooxygenase (Photinus pyralis) (UniProt P08659); assay: firefly luciferase enzyme inhibitors, primary screen, biochemical, luminescence, purified enzyme, 2006 set (AID 1141); details: SteadyGlo luminescence, 30 min, higher = more signal, called active from +8 up or from −8 down;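 note: cell-free assay with purified firefly luciferase at 100 ng per well in PBS; test concentration not given here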
# Luciferin 4-monooxygenase (Photinus pyralis), sequence (P08659 whole entry, looked up): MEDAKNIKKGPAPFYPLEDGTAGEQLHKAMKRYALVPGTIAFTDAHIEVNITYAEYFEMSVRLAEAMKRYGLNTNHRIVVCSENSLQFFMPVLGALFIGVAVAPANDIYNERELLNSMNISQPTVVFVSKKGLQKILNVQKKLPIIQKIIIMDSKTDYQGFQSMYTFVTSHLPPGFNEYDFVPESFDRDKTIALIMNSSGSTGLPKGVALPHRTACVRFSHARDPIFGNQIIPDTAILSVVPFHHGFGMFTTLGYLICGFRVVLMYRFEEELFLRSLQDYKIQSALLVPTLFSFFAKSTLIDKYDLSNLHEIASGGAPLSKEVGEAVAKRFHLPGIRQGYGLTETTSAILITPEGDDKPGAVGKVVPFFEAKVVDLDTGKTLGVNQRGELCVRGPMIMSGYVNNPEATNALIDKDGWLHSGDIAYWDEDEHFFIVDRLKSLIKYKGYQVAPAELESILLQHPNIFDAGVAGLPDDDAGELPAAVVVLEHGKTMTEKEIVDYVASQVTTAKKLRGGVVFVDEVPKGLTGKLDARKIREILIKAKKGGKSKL
# Concanavalin-A (Canavalia ensiformis), sequence (P02866 whole entry, looked up): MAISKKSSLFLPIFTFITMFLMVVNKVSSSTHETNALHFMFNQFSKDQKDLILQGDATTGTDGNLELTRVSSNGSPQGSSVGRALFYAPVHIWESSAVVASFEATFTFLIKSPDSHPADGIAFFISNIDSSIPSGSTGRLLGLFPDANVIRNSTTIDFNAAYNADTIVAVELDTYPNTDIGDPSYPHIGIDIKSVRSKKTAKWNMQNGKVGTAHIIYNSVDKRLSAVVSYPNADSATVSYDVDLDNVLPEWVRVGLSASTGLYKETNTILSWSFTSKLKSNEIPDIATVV
# Follistatin (Homo sapiens), sequence (P19883 whole entry, looked up): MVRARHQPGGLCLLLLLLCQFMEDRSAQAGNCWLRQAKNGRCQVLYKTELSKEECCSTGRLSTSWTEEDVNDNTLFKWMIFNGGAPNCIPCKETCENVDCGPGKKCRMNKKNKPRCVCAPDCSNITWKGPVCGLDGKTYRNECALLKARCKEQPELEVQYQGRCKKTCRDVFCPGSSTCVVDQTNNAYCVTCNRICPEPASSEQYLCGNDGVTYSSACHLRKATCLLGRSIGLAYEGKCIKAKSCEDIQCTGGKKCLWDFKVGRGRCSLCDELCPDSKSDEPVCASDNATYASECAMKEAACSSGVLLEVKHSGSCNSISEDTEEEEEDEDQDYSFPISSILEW
# Fibroblast growth factor 2 (Homo sapiens), sequence (P09038 whole entry, looked up): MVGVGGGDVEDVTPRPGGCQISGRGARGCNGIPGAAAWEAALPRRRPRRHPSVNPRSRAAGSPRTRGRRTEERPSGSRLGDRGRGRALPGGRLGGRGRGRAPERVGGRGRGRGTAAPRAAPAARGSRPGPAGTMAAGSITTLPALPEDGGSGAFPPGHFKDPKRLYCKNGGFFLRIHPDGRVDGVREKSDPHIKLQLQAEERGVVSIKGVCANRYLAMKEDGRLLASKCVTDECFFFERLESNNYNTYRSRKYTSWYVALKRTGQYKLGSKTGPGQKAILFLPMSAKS
# Albumin (Bos taurus), sequence (P02769 whole entry, looked up): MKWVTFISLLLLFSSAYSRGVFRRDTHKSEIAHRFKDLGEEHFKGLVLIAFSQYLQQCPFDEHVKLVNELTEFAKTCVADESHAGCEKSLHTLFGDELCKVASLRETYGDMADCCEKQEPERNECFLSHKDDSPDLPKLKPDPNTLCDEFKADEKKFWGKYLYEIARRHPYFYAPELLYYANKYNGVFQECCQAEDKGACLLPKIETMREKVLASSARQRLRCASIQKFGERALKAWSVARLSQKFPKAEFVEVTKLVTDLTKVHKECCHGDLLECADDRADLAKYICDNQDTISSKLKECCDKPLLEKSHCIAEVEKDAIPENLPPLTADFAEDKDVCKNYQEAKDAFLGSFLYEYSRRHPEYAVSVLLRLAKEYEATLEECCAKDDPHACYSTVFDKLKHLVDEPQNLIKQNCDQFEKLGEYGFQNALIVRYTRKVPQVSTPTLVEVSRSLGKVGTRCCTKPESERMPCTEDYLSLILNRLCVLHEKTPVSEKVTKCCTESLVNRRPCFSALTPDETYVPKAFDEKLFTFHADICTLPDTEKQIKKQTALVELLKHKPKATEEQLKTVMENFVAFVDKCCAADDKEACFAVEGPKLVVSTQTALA
# Focal adhesion kinase 1 (Homo sapiens), sequence (Q05397 whole entry, looked up): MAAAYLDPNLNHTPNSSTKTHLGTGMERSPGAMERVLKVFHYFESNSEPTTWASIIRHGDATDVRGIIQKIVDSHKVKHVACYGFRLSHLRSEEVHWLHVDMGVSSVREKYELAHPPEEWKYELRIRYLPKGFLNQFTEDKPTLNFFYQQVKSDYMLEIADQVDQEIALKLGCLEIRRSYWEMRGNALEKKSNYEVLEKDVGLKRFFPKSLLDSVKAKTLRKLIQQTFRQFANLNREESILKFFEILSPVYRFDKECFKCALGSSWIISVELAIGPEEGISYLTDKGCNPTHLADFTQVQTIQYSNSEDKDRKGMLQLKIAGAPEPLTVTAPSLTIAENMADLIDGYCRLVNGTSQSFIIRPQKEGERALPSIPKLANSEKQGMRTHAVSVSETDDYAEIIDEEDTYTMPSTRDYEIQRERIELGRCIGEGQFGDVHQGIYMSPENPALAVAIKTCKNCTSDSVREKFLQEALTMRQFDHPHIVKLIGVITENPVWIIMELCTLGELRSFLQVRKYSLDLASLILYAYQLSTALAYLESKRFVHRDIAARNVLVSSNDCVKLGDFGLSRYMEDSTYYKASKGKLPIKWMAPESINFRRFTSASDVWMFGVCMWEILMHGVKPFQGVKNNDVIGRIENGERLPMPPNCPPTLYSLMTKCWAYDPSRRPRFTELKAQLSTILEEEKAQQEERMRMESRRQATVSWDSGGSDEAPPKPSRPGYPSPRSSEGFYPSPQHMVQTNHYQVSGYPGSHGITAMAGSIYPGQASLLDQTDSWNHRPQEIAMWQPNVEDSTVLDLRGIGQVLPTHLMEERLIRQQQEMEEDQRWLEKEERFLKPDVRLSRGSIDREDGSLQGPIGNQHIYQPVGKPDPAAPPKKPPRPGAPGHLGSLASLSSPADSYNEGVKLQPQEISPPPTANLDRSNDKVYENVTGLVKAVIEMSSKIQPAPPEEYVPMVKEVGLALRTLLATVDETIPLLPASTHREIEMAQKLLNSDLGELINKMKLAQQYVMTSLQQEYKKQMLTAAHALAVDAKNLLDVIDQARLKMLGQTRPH
SMILES,composite z-score (Albumin (Bos taurus)),composite Z-score [1],composite z-score [2],composite z-score [3],composite z-score [4],composite z-score [5],composite z-score [6],composite z-score (Sam68 (KHDRBS1)),composite z-score [7],composite z-score [8],composite z-score [9],composite z-score [10],composite z-score [11],composite z-score [12],composite z-score [13],composite z-score [14],z-score [15],composite z-score (Lefty1),composite z-score [16],z-score [17]
COc1ccc([Si](C)(C)[C@@H]2[C@@H](CCO)O[C@]3(C(=O)N(Cc4ccc(N5C(=O)c6ccccc6Oc6ccccc65)cc4)c4ccccc43)[C@H]2C)cc1,0.0104,0.441 (inactive),-0.0984,-0.106,-0.104,0.232,-0.398,-0.345,-0.968,0.187,0.0758,-0.235,-0.394,-0.0953,-0.163,-1.1,-0.285,0.0179,0.104,0.173 (inactive)
O=C(N1CCOCC1)[C@@]1(CCS(=O)(=O)c2ccccc2)COC(c2ccc(OCCCO)cc2)=N1,0.39,0.667 (inactive),-0.0073,-0.191,0.704,2.45,-0.0296,0.605,-0.034,-0.257,0.436,1.18,0.307,-0.71,-0.176,0.974,-0.336,-1.32,-0.204,0.735 (inactive)
CCCN1C(=O)[C@@]2(Cc3ccccc3)N=C(c3ccc(OCCCO)cc3)O[C@H]2c2ccccc21,0.508,0.72 (inactive),0.204,0.0055,0.329,2.69,0.688,1.3,0.804,0.96,0.856,1.08,0.86,0.753,1.42,1.73,0.686,0.757,0.445,-4.05 (inactive)
CN(C)CCCNC(=O)[C@@]1(Cc2ccccc2I)c2ccccc2C(=O)N(Cc2ccccc2Cl)[C@H]1c1ccc(CO)cc1,0.827,-0.175 (inactive),0.175,0.2,0.522,1.44,0.507,-0.035,-1.09,1.09,-0.528,1.08,0.224,0.788,-0.292,-0.717,-1.18,-0.615,0.73,0.122 (inactive)
C=C(COC)/C(=C/C[C@@H](OC(=O)c1ccncc1)c1cccc(OCCO)c1)c1cc(C(=O)OC)ccc1OC,-0.431,0.135 (inactive),0.0297,-0.147,0.646,-0.0596,0.996,1.24,0.699,0.206,0.0301,0.942,-0.0044,0.199,1.42,2,1.28,1.63,0.181,-1.11 (inactive)
COC(=O)c1ccc(OC)c(/C=C\CC(CCc2ccccc2)OC(C)=O)c1 (stereo not given),0.804,-0.376 (inactive),-0.272,-0.196,0.557,-0.14,0.275,-0.0896,0.204,0.0426,-0.281,-0.133,0.377,-0.177,0.457,-0.293,0.293,0.222,0.476,-0.558 (inactive)
CN(C)CCCN1C(=O)[C@@]2(Cc3ccccc31)c1ccccc1C(=O)N(Cc1ccccc1)[C@H]2c1ccc(CO)cc1,-0.153,0.634 (inactive),-0.109,-0.181,-0.0077,-0.258,-0.485,0.347,0.757,0.544,-0.201,-0.153,-0.0553,0.385,0.375,0.144,-0.548,0.122,0.111,1.09 (inactive)
O=C(O)[C@]1(CCS(=O)(=O)c2ccccc2)N=C(c2ccc(OCCCO)cc2)O[C@@H]1c1ccccc1,0.815,0.207 (inactive),0.196,0.197,0.858,2.59,0.341,0.541,-0.0616,-0.251,0.367,0.228,0.221,0.447,-0.029,-0.0377,0.0511,-0.655,1.36,-1.87 (inactive)
Cc1ccc(F)cc1S(=O)(=O)N[C@@H]1CCN(C(=O)c2ccc(OC(C)C)cc2)C1,0.0765,-0.107 (inactive),0.116,-0.184,-0.0494,0.644,0.194,1.13,0.686,0.0897,1.42,1.16,0.485,0.371,0.485,1.24,0.946,0.913,0.557,-0.457 (inactive)
CN1C(=O)C2C=CC(C(O)c3cccc4ccccc34)N(NC(=O)OC(C)(C)C)C2C1=O (stereo not given),1,0.58 (inactive),0.479,0.385,0.752,2.95,1.57,1.3,-0.705,1.17,1.45,1.02,1.83,0.691,0.435,-0.331,0.274,-0.516,1.16,0.216 (inactive)
COc1cccc(C[C@H]2C[C@@H](CO[Si](C(C)C)(C(C)C)C(C)C)N3C(=O)[C@]4(C(C)=O)O[C@]23[C@H]2C(=O)N(C)C(=O)[C@H]24)c1,0.614,-0.12 (inactive),-0.0647,-0.148,-0.0064,0.0217,-0.274,1.14,0.403,0.98,0.786,1.04,0.353,0.674,0.9,0.865,1.51,1.19,0.425,0.216 (inactive)
